# Data from PubChem BioAssay AID1347426 (Functional Genomics Laboratory (NCATS/FGL), 2020).
# Screen size: about 31,000 sequences; about 1,400 (4.5%) were called active. This excerpt belongs to a sample that is enriched for actives. Unmarked numbers belong to inactive results.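 How the source made its calls: active means median seed-adjusted z-score above 1 or below -1; inactive means the rest.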
# Test: Novel Modifiers of Survival Motor Neuron (SMN) Protein: Gene Identification via Genome-wide siRNA Screen;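 further: luminescence tracks full-length SMN protein made from the SMN2 reporter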
# Settings: HEK293T SMN2-luciferase reporter, siRNA knockdown, 72 h; actives lie on both sides
# Summary of the method: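 Luciferase signal, proportional to full-length SMN made from an SMN2 cDNA reporter in stable HEK293T cells, was read 72 h after siRNA reverse transfection. Values were expressed as MAD scores after non-targeting-control normalization and log10 conversion; seed analysis flagged off-targets.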
row,Sequence,median seed-adjusted z-score
1,GGAUUAAAGUGUGAAGACUTT against PRKCD,-0.236
2,GCCCUGAUUUGUGCAAUGATT against PPP1R16B,-0.892
3,CGAUGUUGAAGUUACACCATT against ATP13A4,-1.09 (active)
4,CUAUGGACAUGUCAAUUGUTT against CCNA2,0.136
5,CAAUAGUAAAGGGAUAUAATT against MED27,-1.62 (active)
6,GGAACAAAGACUAAAAACATT against TUBB6,0.63
7,GGCUUUGCUUAAGUUCAAATT against LPCAT4,0.338
8,CGAUUUAUCCGAUGCCCUUTT against CD99,0
9,GGAUAUCAACUUAUUAGAUTT against XPO1,1.12 (active)
10,CCAUGAAUUCUUACUUUUATT against VAC14,0.0825
11,GAAGUAGACUUGAUACGAATT against AQR,-1.56 (active)
12,GCUUUACCUUGGACCUGAATT against MPL,-0.0153
13,GGCACUAUUUCCAAUGGAATT against ADAMTS12,-0.0721
14,ACCGCUUCAUGUCUGCGUATT against SF3A2,-1.7 (active)
15,CCACACUUUUGGUCUUUAATT against PGDS,0.02
16,GCAUCGUGGUGUCAAGUCATT against ZBTB12,0.0993
17,ACAUCUGCCUGAUCUCAUATT against INDO,0.0511
18,CGUGUUUAUAAUUACCGAATT against MED14,-3.22 (active)
19,CGACCAAGAUUAUGGAAUUTT against ADAMTS17,0.257
20,GAACCGACAAAAGUAGAUATT against RARB,0.409
21,GCUUUGUCACAUAACGUGATT against SLC38A2,-1.04 (active)
22,CAUGUCACCUGCAAAAUUATT against THEM2,0.449
23,GUCCUUAUCUUUGCAAAUATT against ARL5B,-0.506

row,Sequence,median seed-adjusted z-score
1,GGAAGUUCAUGCCUCUGGATT against UBA7,2.41 (active)
2,UGCUGGUGUUUAAACCCAUTT against C5AR1,0.366
3,GGACCACGUCAAGACUUGUTT against TRAF2,-0.00463
4,CUGUUUAGCUUCAUGCAAATT against ARID3C,-1.32 (active)
5,CCUCGGAAGAGAUCACUAUTT against POU2F1,0.317
6,GCAAGAUGCAUGCUCAUGATT against ZNF142,0.111
7,CCAACAUCUGGAACGAAUATT against KCNT2,0.449
8,GUGUGGUAGCUAUUGACAATT against TSC22D1,0
9,GCUCAGUAUUUAAACAUCATT against COL9A2,0.0208
10,GUCACGUACUCGCUGCUGATT against SMAD6,-0.167
11,GUGUGAUGGUUGUAAACGATT against ZMYM6,-0.355
12,CAACAACCUUACACGAGUATT against LRIG2,0.386
13,AGGUCUGGACGACAACUAUTT against MST1,-1.47 (active)
14,GCGUAUGGGAUUACAAGAATT against PAFAH1B1,0.391
15,GGGCCGAACUGAAAUACGATT against FGD2,0.0293
16,GAAUCCUCCCAAUUGAUCATT against LSG1,1.31 (active)
17,GCAGCAACCUUGUCAUCCATT against ZNF692,0.556
18,GAAGGAGAAUGGUAUCACUTT against GPATCH4,-0.519
19,GAUCCAAGCUAAUAUGAGATT against TGM5,0.0181
20,GACCCGGUAUAUGAACUCATT against UCP3,1.23 (active)
21,CGACAACAUAUGUUCCGGATT against TNFRSF11B,0.582
22,CAACGGCUCUUAGACCACATT against SPRY4,-1.23 (active)
23,GAGACGAGGAGGAAACUUUTT against DDX27,-0.131

row,Sequence,median seed-adjusted z-score
1,CAGCAACCAUGGAAAUCGATT against MYST4,0.138
2,CGCACGCUCUUCAAAUUCUTT against ADRA2A,-0.65
3,GCAAAAUGAUCAUUAAUGATT against EIF3C,0.56
4,CAAGAUCUCAAGAAAUUCATT against CDK2,-0.347
5,GAGAAGAUGUGGACAUACATT against GRIA1,0.927
6,GCUGCGUCAUUUUCGAAAATT against MOXD1,-0.162
7,GUCUUUAAUGCGCACUAUATT against FEZF1,0.155
8,CGCUAUCCCAAUCGCUUUATT against CYB5R1,0
9,GGAAUUUAAGUGAUAGUGATT against CPEB2,-0.00928
10,GAGGUUCCCUAAUUUCCAATT against HIF1AN,-0.0315
11,CAAGAGCAGUUUAAUAGCATT against BAT3,0.567
12,GGACGAAGGACGUGCUGUUTT against SHC2,-0.207
13,GUGGUCACUUGGUUCCAGATT against LBX2,0.538
14,CCGGCUACCUGAUCGUGUATT against PITPNM1,-0.203
15,GGAUUUCGAUUGCAUCAUUTT against LGI1,-0.19
16,CACCCACACCGGAUUGAAATT against BAG5,-0.0153
17,GGGAUGAUUCAGACAAACATT against ZC3HAV1,0.522
18,GCAUUUUGCAUAUCCACCATT against TRMT12,0.352
19,GAAACUUGAUUGAUCUUUATT against MITF,-0.249
20,GACAGGACGUGAACAUGCATT against SLC22A18AS,0.0382
21,CCACGAACAAUAAUCCCAATT against KCNA3,0.213
22,UAAGAACACCGUUACCCAATT against NLGN4X,-0.1
23,GAACCGCUACAAGAACAUUTT against PTPN6,-0.515
